Bioassay records (PubChem)
Chronic BCR inh = chronic active BCR signaling inhibition | ABC-DLBCL IkBa-CBG/CBR reporter, luminescence ratio, 4 h | Potency, µM (titrated, usually from 46.1 µM), for the others: top-dose activity change, negative = inhibition, hits mostly inhibitors | 0.05% of 340,000 active | AID 493014; active means well fitted inhibition curve with a large enough effect in the signal ratio, with a control signal flat, not every such curve was filed as active; inconclusive means small, poorly fitted or top-dose-only effect, or effect the other way, or a change in a side signal; the % refers to the signal ratio;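 further: potency means the concentration at half of the fitted maximal effect; plate controls were basal doxycycline-induced cells for no effect and cells given 10 µM MG132 for full effect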
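TMD8 human ABC-DLBCL cells with doxycycline-inducible IκBα–green luciferase fusion and unfused red luciferase, in 0.5% FBS medium; compounds up to 46 uM, 4 h at 37C. Green/red luminescence ratio, filter-overlap corrected, fitted to concentration-response curves.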
Vif-A3F inh = Vif-A3F binding inhibition; HeLa A3F-eYFP + Vif (tagged APOBEC3F with the HIV-1 protein that degrades it), YFP fluorescence increase; Potency, µM (doses to about 46.1 µM), without a hit: at the top dose activity, negative = active; 0.2% of 390,000 active; further: potency means the concentration at half of the fitted maximal effect; % of control where 0% means no effect; nearly all actives have a fitted effect of over 65% in size
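HeLa cells stably expressing Vif plus C-terminally eYFP-tagged A3F were seeded, incubated overnight at 37 deg C, dosed with compound, incubated overnight again at 37 deg C. Yellow fluorescence (Ex 488/Em 500-530) reported blocked Vif-mediated A3F-eYFP degradation.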
uPA surface inh = cell surface uPA generation inhibition | cell surface uPA generation assay, qHTS | Potency, µM (doses to about 38.3 µM), for the others: at the highest dose activity change, negative = inhibition, usual class: inhibitors | 0.31% of 330,000 active | AID 540303; active means well fitted inhibition curve with a large enough effect; inconclusive means small, poorly fitted or top-dose-only effect; inactive means no such curve, though single readings can be large or run the other way; tested in mouse RAW 264.7 cells; further: potency means the concentration at half of the fitted maximal effect; on the % scale 0 is the no-effect control and ±100 the full control effect; nearly all actives have a fitted effect of over 55% in size
TCR act = activators of T cell receptors; primary human leukocytes, anti-CD3, IL-2 HTRF, 48 h; Potency, µM (series often up to 9.22 µM), for the others: top-dose activation of IL-2 secretion, most hits filed as activators; 330,000 tested, under 10 active; further: % of control where 0% means no effect
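Readout: HTRF IL-2, Eu-cryptate/d2 antibody pair, 320nm excitation, 665nm emission. Stimulus: a-CD3 beads, no co-stimulation. Cells: primary human leukocytes. Exposure: 48 hr with compound.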
Vif-A3G inh = inhibitors of Vif-APOBEC3G interaction; Q9HC16; HeLa A3G-eYFP + Vif (tagged APOBEC3G with the HIV-1 protein that degrades it), YFP fluorescence, overnight; Potency, µM (highest dose often 46.1 µM), for inactives: at the top dose activity, negative = active, usual class: inhibitors; 0.076% of 410,000 active; further: potency means the concentration at half of the fitted maximal effect; on the % scale 0 is the no-effect control and ±100 the full control effect; nearly all actives have a fitted effect of over 60% in size
Target sequence (Q9HC16 whole entry, looked up): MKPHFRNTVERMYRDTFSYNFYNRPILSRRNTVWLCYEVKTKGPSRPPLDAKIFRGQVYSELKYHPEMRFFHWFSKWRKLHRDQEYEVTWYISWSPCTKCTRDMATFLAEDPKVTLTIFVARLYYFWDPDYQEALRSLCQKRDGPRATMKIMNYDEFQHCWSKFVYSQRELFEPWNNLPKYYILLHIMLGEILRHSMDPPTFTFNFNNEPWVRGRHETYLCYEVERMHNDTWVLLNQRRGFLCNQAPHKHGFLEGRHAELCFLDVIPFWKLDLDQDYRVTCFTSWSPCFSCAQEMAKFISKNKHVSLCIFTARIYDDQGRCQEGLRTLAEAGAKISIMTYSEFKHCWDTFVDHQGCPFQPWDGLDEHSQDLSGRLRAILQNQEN
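Read-out is eYFP fluorescence (Ex 488/Em 500-530) from Vif-expressing HeLa A3G-eYFP cells; more signal means A3G escaped Vif-mediated degradation. Cells plated overnight, compound pinned in, incubated overnight at 37 deg C.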
MBNL1-CUG inh = inhibitors of human MBNL1 binding to CUG repeat RNA. TR-FRET MBNL1-His/biotin-(CUG)12 binding, 665/545 ratio. Potency, µM (top dose mostly 57.5 µM), inactives show at the top dose activity change, negative = inhibition, most hits filed as inhibitors. Q9NR56. 0.036% of 280,000 active. AID 2675; active means well fitted inhibition curve with a large enough effect in the signal ratio, with a control signal flat, not every such curve was filed as active; inconclusive means small, poorly fitted or top-dose-only effect, or effect the other way, or a change in a side signal; inactive means no such curve, though single readings can be large or run the other way; the % refers to the signal ratio; further: potency means the concentration at half of the fitted maximal effect; on the % scale 0 is the no-effect control and ±100 the full control effect
Target sequence (Q9NR56 whole entry, looked up): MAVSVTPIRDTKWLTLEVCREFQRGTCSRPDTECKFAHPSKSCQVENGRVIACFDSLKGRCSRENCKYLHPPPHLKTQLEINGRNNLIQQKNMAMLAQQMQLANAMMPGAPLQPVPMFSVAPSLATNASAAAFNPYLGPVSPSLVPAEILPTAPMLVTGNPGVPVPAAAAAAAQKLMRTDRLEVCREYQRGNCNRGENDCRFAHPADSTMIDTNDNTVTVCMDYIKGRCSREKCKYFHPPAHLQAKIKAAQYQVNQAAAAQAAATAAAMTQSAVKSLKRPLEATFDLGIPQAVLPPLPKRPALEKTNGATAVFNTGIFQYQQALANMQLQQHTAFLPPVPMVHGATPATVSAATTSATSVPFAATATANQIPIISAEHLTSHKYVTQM
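TR-FRET readout: Ex 340 nm, 665/545 nm emission ratio, normalized to buffer-only (basal) and MBNL1-(CUG)12 controls. Complex of MBNL1-His with Biotin-(CUG)12, compounds 92 nM–58 uM, incubated 60 min at room temperature.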
An asterisk follows results filed as active; u = inconclusive; x = no result shown; [ ] = remark or other dose. Rows were chosen to be rich in hits. Some 0.54% of all compounds tested hit in one or more screens of this group. Unless noted, the call rests on the fitted dose curve; in most records, active means well fitted curve in the direction sought with a large enough effect; inconclusive means small, poorly fitted or top-dose-only effect, or another doubt; inactive means no such curve, though single readings can be large; an effect the other way counts as inactive or inconclusive.

SMILES | Chronic BCR inh | Vif-A3F inh | uPA surface inh | TCR act | Vif-A3G inh | MBNL1-CUG inh
CCOc1ccc(CNC(=O)c2ccccc2NC(=O)c2nsc3ccccc23)cc1 | x | 7.9µM* | x | x | -11% | x
CC(C)(C)n1ncc2c(=O)n(Cc3cccc(C(F)(F)F)c3Cl)cnc21 | x | x | x | x | -2% | x
CCOC(=O)CNC(c1ccccc1)c1cc(Br)ccc1NC(=O)CCN1CCOCC1 (stereo not given) | u | 1% | 13µM* | -3%[46.1 µM] | -22% | x
CCCCCCc1cc2cc(S(=O)(=O)c3ccc(F)cc3)c(=O)oc2cc1O | 16% | 3% | 1% | 4%[46.1 µM] | -6% | -18%
Nc1nc(=S)c2[nH]c(=S)[nH]c2[nH]1 | x | 5% | -8% | -4% | -20% | x
COc1ccc(NC(=S)Nc2ncccc2C)c(OC)c1 | -1% | 1% | -8% | x | 11µM* | -3%
CCOc1ccc(N(CC(=O)Nc2ccccc2OC)S(=O)(=O)c2ccccc2)cc1 | 16µM* | -7% | u | x | u | 15%
COc1cc2nc(CN(C)Cc3ccc(C(C)(C)C)cc3)[nH]c(=O)c2cc1OC | u | -3% | 3.5µM* | 6% | 0% | -4%
NC(=O)c1cc(Cl)ccc1OCC(=O)Nc1ccc2c(c1)OCO2 | u | 11% | 6.3µM* | 3% | -5% | x
Cn1c2ccccc2c(=O)c2ccc(C#Cc3ccc(N)cc3)cc21 | -2% | 0% | 6.3µM* | -40% | -6% | u
CCOC(=O)/C=C/C(=O)OCC(=O)N1CCN(C(=O)c2ccco2)CC1 | 13% | -3% | 7.9µM* | 2% | -12% | -1%
FC(F)(F)C(F)(F)C(F)(F)c1nc2ccccc2[nH]1 | x | x | x | x | 3% | x
c1ccc(-n2ncc3c(NCC4CCCO4)ncnc32)cc1 (stereo not given) | u | 5% | -7% | -5% | -8% | -10%
COc1cc(O)cc(/C=C/c2ccccc2)c1 | x | -6% | -1% | 5% | -9% | x
CS(=O)(=O)Nc1ccc(C2=NN(S(C)(=O)=O)C(c3ccc4nccnc4c3)C2)cc1 (stereo not given) | 3% | 22µM* | -2% | -2% | u | 4%
Cc1[nH]c2ccccc2c1C(=O)C(C)Sc1nc2ccccc2c(=O)n1Cc1cccnc1 (stereo not given) | x | x | x | x | 0% | x
CCOC(=O)c1cnc(-n2nc(C)cc2C)nc1NNc1nc(-c2ccccc2)cc(-c2ccccc2)n1 | -1% | 7.1µM* | -6% | 1%[46.1 µM] | 1% | -2%
CCOc1ccc(NC(=O)N2CC=C(c3c[nH]c4ccccc34)CC2)cc1 | x | 28µM* | x | x | u | x
C/C(=N\Nc1nccnc1Cl)c1ccc(Cl)c(Cl)c1 | u | 25µM* | -4% | x | 0% | 8%
N#CC(=Cc1ccc(O)c(O)c1)C(=O)NCc1ccccc1 | x | x | x | x | -9% | x
O=S(=O)([O-])CCC[n+]1c(/C=C\Nc2ccccc2)oc2ccc(-c3ccccc3)cc21 | 2% | x | x | x | x | 18%
COc1cccc2c1nc(C)c1cc(C)oc12 | u | 2% | -8% | -5% | 6% | -6%
CCOC(=O)c1cccc(NC(=O)N2CC=C(c3c[nH]c4ccccc34)CC2)c1 | x | 5µM* | x | x | u | x
O=[N+]([O-])c1ccc(N/N=C/C=C/c2ccco2)cc1 | x | 11µM* | 4% | -2% | u | x
COc1cccc(/C=N/NC(=O)c2c(C)nc3ccc(Br)cn23)c1O | u | -6% | 4.5µM* | 8% | -14% | 7%
SMILES | Chronic BCR inh | Vif-A3F inh | uPA surface inh | TCR act | Vif-A3G inh | MBNL1-CUG inh
Cc1sc2ncnc(N=Nc3c(O)[nH]c4ccccc34)c2c1C | u | 22µM* | 0% | 3%[46.1 µM] | -6% | x
COCCNC(=O)/C(C#N)=C/c1cccc(/C=C(\C#N)C(=O)NCCOC)c1 | 15µM* | 1% | -17% | 7%[46.1 µM] | u | x
CCC(C)NC(=O)C1CCN(S(=O)(=O)c2cc([N+](=O)[O-])ccc2Cl)CC1 (stereo not given) | -1% | 2% | -10% | -14% | 0% | u
C=CC[n+]1c(/C=C2\C=Cc3cc(C)ccc3N2CC)ccc2ccccc21 | u | u | 8.9µM* | 2% | -24% | x
CC(C)(C)OC(=O)NCCCCCc1cn([C@@H](CO)C(=O)NCCCCCCCCCCC(=O)N2CCN(C(=O)OC(C)(C)C)CC2)nn1 | u | 3% | 11µM* | -5% | -30% | x
O=C(CNC1=NCCS1)c1c[nH]c2ccccc12 | x | x | x | x | 1% | x
COC(=O)c1cc(=O)n(Cc2ccc(F)cc2)c(=Nc2ccccc2)s1 | u | -14% | 7.1µM* | -3% | -28% | 7%
NC(=O)COC(=O)c1ccccc1OCC(=O)Nc1ccc(Br)cc1 | x | x | x | x | 1% | x
Cc1ccc(/C=C/C(=O)N2CCc3ccccc32)o1 | u | 8% | -22% | 4%[46.1 µM] | -41% | x
Cc1[nH]c2ccccc2c1C(c1c[nH]c2ccccc12)c1c(C)[nH]c2ccccc12 | x | x | x | x | -13% | x
O=Cc1s/c(=N\S(=O)(=O)c2ccccc2)n(CCCCl)c1Cl | u | 28µM* | -17% | -1% | u | 22%
COc1ccc2sc(N(CCN(C)C)C(=O)/C=C/c3cccs3)nc2c1 | u | 3% | u | 1% | -9% | -12%
COC(=O)NCc1ccc(Cl)c(Cl)c1 | -5% | -8% | 4% | 0% | -1% | -4%
CC[n+]1c(/C=C/Nc2ccccc2)oc2ccccc21 | -3% | 11µM* | -21% | 0% | 7.9µM* | 10%
O=C(Nc1cccc(S(=O)(=O)Nc2ccc(Cl)cc2)c1)c1ccc(Cl)nc1 | u | -16% | 5µM* | 1%[46.1 µM] | 1% | 6%
O=S1(=O)CCO[C@H]2CCCC[C@@H]2N1Cc1cccc(F)c1 | x | x | x | x | 0% | x
CN(C)CCCCCCNc1nccc(N2CCN(C)CC2)n1 | x | x | x | x | 3% | x
C(=N\Nc1nc2ccccc2[nH]1)/c1ccccc1 | u | u | -7% | 0% | -5% | 10%
CNC(=O)C1CC(=O)N(CCc2ccc(OC)c(OC)c2)C(=Nc2ccc(F)cc2)S1 (stereo not given) | -2% | 0% | -4% | 2% | -3% | 0%
O=[N+]([O-])c1ccc2nc(CO)[nH]c2c1 | x | x | x | x | -4% | x
CCOC(=O)c1cn(-c2c(Cl)cccc2Cl)c2cc(Cl)c([N+](=O)[O-])cc2c1=O | 1% | 2% | 8.9µM* | 6% | -17% | u
O=Cc1cccc(C=O)c1 | x | x | x | x | 1% | x
Oc1ccc(/C=C/c2cc(O)cc(O)c2)cc1 | u | 2% | 6.3µM* | 2% | -6% | u
COc1ccc(Cl)cc1NC(=O)CN(C)C(=O)c1cc2c(F)cccc2s1 | -1% | -8% | 6.3µM* | -3% | -23% | x
